Several values for one entry are separate records, joined by “and”; a condition that tells them apart may be missing. Equal entries are not always repeated. Out of some 1,500 compounds screened, about 100 (6.7%) were called active. Not shown: some 7% with an inconclusive outcome. Shown is part of a subset that was picked to be rich in actives. Values without a mark were called inactive. Calls follow the shape of the dose curve; as a rule, active = well fitted inhibition curve with a large enough effect; inconclusive = small, poorly fitted or top-dose-only effect, or effect the other way; inactive = flat fitted curve, though single readings scatter.
Each molecule was assayed against Runt-related transcription factor 1 (Homo sapiens) + Core-binding factor subunit beta (Homo sapiens) (UniProt Q01196+Q13951) (assay: qHTS Assay for Compounds Blocking the Interaction Between CBF-beta and RUNX1 for the Treatment of Acute Myeloid Leukemia: Hit Validation). Conditions: AlphaScreen CBFb-His/RUNX1-biotin binding; series mostly up to 59.8 µM; activity, negative = inhibition: at the top concentration.
Text: NIH Chemical Genomics Center [NCGC]
NIH Molecular Libraries Probe Production centers Network [MLPCN]
Assay Submitter (PI): Paul Liu
Core Binding Factor (CBF) abnormalities are associated with 20-25% of all acute myeloid leukemias (AML), of which 5-10% are further sub classified as acute myelomonocytic leukemia with eosinophilia, also known as M4Eo in the FAB classification scheme. This subtype of leukemia is usually associated with chromosome 16 inversion (p13:q22). Chromosome 16 inversion results in formation of the fusion oncogene CBFB-MYH11, which encodes the fusion protein CBF-beta-SMMHC.
It has been hypothesized that the interference of CBF-beta and RUNX1 binding could have therapeutic implications for patients with CBF mediated leukemias. We developed a CBF-beta and RUNX1 binding assay in AlphaScreenTM format and optimized it for high throughput screening to search for inhibitors. The goal of this project is to screen MLPCN's compound collection (MLSMR) for identifying the inhibitors of the interaction between CBF-beta and RUNX1 proteins as research probes. If these probes work well in the animal models, the ultimate goal of this project is to development a new drug treatment for this disease.
This assay can not be used to assess how apparent inhibitors interfere with protein binding, and whether inhibitors specifically bind to either protein. Disruption of this protein-protein interaction, through any mechanism, is the intended target activity.
The present data set was run to confirm the activity of hits from the primary screen.
NCGC Assay Protocol Summary:
Step, Parameter, Description
(1) Reagent, 3 uL CBFb-His/RUNX1-biotin mix incubated together for 20 minutes at room temperature (30 nM each)
(2) Compound or control, 23 nL compound stock solution
(3) Incubation, 15 minutes at Room temperature
(4) Reagent, 1 uL 50 ng each of beads (Nickel beads and streptavidin beads)
(5) Incubation, 90 minutes at Room temperature
(6) Detection, Excitation=365 nm Emission=440 nm, Envision reader in AlphaScreenTM mode
Keywords: MLSMR, MLPCN, NIH Roadmap, qHTS, NCGC, Core binding factor, CBF, CBF-beta, Acute myeloid leukemia
% is scaled to controls: 0 for no effect and ±100 for the full control effect; potency is read from the fitted curve at half-maximal effect.
Also: nearly all actives have a fitted effect of over 60% in size.

Runt-related transcription factor 1 (Homo sapiens) + Core-binding factor subunit beta (Homo sapiens), sequence (Q01196 whole entry, looked up): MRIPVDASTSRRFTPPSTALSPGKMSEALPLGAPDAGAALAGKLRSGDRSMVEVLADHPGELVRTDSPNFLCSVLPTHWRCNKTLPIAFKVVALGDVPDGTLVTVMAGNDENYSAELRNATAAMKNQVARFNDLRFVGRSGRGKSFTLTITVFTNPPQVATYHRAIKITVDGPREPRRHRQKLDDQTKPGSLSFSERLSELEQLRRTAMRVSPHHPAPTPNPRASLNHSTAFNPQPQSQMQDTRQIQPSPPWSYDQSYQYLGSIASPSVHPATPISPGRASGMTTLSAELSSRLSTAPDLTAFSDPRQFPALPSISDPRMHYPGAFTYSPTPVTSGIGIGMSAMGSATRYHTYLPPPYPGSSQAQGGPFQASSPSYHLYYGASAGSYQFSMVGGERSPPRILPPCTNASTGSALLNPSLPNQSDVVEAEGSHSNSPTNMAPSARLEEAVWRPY
Runt-related transcription factor 1 (Homo sapiens) + Core-binding factor subunit beta (Homo sapiens), sequence (Q13951 whole entry, looked up): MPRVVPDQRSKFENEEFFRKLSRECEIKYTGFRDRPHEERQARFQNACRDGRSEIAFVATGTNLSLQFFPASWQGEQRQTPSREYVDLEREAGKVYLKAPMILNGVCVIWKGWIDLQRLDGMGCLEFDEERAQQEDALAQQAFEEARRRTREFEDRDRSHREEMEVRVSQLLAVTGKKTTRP

Structure (SMILES)	Potency	activity, negative = inhibition
C=CCn1c(O)c(C(C)=NCC2CCCO2)c(=O)[nH]c1=O (stereo not drawn)		1.56%
CCCCn1c(O)c(C(CC)=NCCCn2ccnc2)c(=O)[nH]c1=O		-3.48%
CCCC(=O)c1cc(CP(=O)(OCC)OCC)oc1C		-4.76%
Cc1cc(C(=O)Nc2ccccc2)nn1C(C)(C)C		2.7%
CCCCCCn1c(O)c(/C=N/N2CCCCCC2)c(=O)[nH]c1=O		-0.075%
C[C@H]1CC[C@H]2NCCN[C@H]2C1		4.76%
CN(N=O)c1cc(O)ccc1O		1.25%
CCC(=NCc1cc(OC)cc(OC)c1)c1c(O)n(C2CCCCC2)c(=O)[nH]c1=O		9.95%
CN1CCN(c2nc(N)cc(=O)[nH]2)CC1		-5.72%
CC(C)OP(=O)(Oc1ccc(C(O)C(Cl)(Cl)Cl)cc1)OC(C)C (stereo not drawn)		-0.79%
C=CCn1c(O)c(C(C)=Nc2ccc3c(c2)CCC3)c(=O)[nH]c1=O		-1.69%
Cc1nc(SCc2c(Cl)cccc2Cl)nc(OC(=O)N(C)C)c1C		2.29%
CC[n+]1c(-c2ccccc2)c2cc(N)ccc2c2ccc(N)cc21	0.499 µM (active)	
CCN1CCc2ccccc2C1		-0.241%
Cn1c(O)c(C=NCCN2CCN(C(=O)Nc3ccccc3)CC2)c(=O)n(C)c1=O		-4.64%
CC(C)C[C@H]1C(=O)N2CCCC2[C@]2(O)O[C@](NC(=O)[C@@H]3C=C4c5cccc6[nH]cc(c56)CC4N(C)C3)(C(C)C)C(=O)N12 (stereo partly drawn)	7.91 µM (active) and 7.05 µM (active)	
CNC(=O)Oc1ccc(N(C)C)cc1C(C)C		5.1%
CC1CN=C(Nc2ccc(F)c(Cl)c2)S1 (stereo not drawn)		-8.96%
CCC(=Nc1cccc(C(F)(F)F)c1)c1c(O)n(C)c(=O)n(C)c1=O		2.46%
O=C(OCC1O[C@@H](OC(=O)c2cc(O)c(O)c(O)c2)[C@@H](OC(=O)c2cc(O)c(O)c(O)c2)[C@@H](OC(=O)c2cc(O)c(O)c(O)c2)[C@@H]1OC(=O)c1cc(O)c(O)c(O)c1)c1cc(O)c(O)c(O)c1 (stereo partly drawn)	0.0631 µM (active)	
O=C(O)COc1ccccc1/C=C1\C(=O)NC(=O)N(CCC2=CCCCC2)C1=O		-8.15%
COP(=O)(Cc1ccc(C#N)o1)OC		-0.622%
Clc1ccccc1CN1CCN(c2cccc3[nH]ccc23)CC1		-13.4%
CCOP(=O)(Cc1cc(C(C)=O)c(C)o1)OCC		-7.07%
CCCCNC(=O)Oc1c(Br)cc2sc(=O)oc2c1Br	6.12 µM (active)	

Structure (SMILES)	Potency	activity, negative = inhibition
O=c1[nH]c(=S)[nH]c(O)c1N=Nc1cccc(S(=O)(=O)N2CCOCC2)c1		1.13%
NC(Cc1cc(O)c(O)cc1O)C(=O)O (stereo not drawn)	2.51 µM (active)	
COc1cccc(C(=O)N2CCC3(CC2)OCCO3)c1		2.46%
Cc1ccc(-n2c(O)c(C=N)c(=O)n(-c3ccc(C)cc3)c2=O)cc1		-1.55%
CC(C)(C)n1cc(C(=O)c2ccccc2)cc1-c1ccccc1		-0.565%
CCN1CCN(c2nc([N+](=O)[O-])nn2C)CC1		-0.501%
Cc1cc(OC(=O)N(C)C)nc2c1c(C)nn2C		-3.55%
Cn1c(O)c(C(=Nc2ccc(F)cc2)c2ccccc2Cl)c(=O)n(C)c1=O		-4.1%
CCCCn1c(O)c(/C=C2/C=CC=N2)c(=O)[nH]c1=O		-6.78%
O=C1/C(=C\c2cccnc2)N2CCC1CC2		-7.07%
O=c1[nH]c(=S)n(-c2ccc(F)cc2)c(O)c1/C=N/N1CCOCC1		1.42%
Cn1c(O)c(/C=N/N2CCOCC2)c(=O)[nH]c1=S		21.1%
C/C=C/CC1(CC)C(=O)NC(=S)NC1=O		-1.71%
CC(=O)CC(c1ccccc1[N+](=O)[O-])c1c(O)c2ccccc2oc1=O (stereo not drawn)		-0.958%
CCCCn1c(O)c(/C=N/N2CCOCC2)c(=O)[nH]c1=S		-5.68%
CN(N=O)c1ccc(O)c(O)c1	1.26 µM (active)	
COc1ccc(CN2C(=O)NC(=O)/C(=C/c3ccc(OC)c(OC)c3OC)C2=O)cc1		9.53%
CCCCc1ccc(C(=O)O)nc1	6.31 µM (active)	
O=c1c2ccccc2nc(Cc2cccc([N+](=O)[O-])c2)n1-c1ccc(O)cc1		-8.58%
CCOC(=O)C(O)(c1ccc(NC(=O)c2ccc(Cl)c(Cl)c2)cc1)C(F)(F)F (stereo not drawn)		5.28%
CCC(C)n1c(O)c(C=NCCc2ccccc2)c(=O)[nH]c1=S (stereo not drawn)		-0.764%
Cc1onc(-c2c(Cl)cccc2Cl)c1C(=O)Nc1ccc2c(C(F)(F)F)cc(=O)oc2c1		-2.82%
Cc1cccc(N2C(=O)NC(=O)/C(=C\c3ccc(N4CCOCC4)cc3)C2=O)c1		-4.52%
COCc1cc(OC(=O)N(C)C)nc(-c2ccc(C)c(Cl)c2)n1		-1.64%
CCCCCCn1c(O)c(C=Nc2ccccc2N2CCOCC2)c(=O)[nH]c1=S		0.654%

Structure (SMILES)	Potency	activity, negative = inhibition
CCC1(C(=O)c2ccc(C)cc2)C2c3ccccc3OC(=O)C21C(=O)O (stereo not drawn)		95.8%
CCC(=NCc1cccnc1)c1c(O)n(-c2ccccc2C)c(=O)[nH]c1=O		0.638%
CN1C(=O)C(=Cc2cccnc2)C(=O)N(C)C1=O		-6.91%
CC(C)[C@@]1(NC(=O)[C@H]2CC3c4cccc5[nH]cc(c45)C[C@H]3N(C)C2)O[C@@]2(O)C3CCCN3C(=O)[C@@H](Cc3ccccc3)N2C1=O (stereo partly drawn)	25 µM (active)	
O=c1[nH]c(=S)[nH]c(O)c1/C=N/N1CCOCC1		0.395%
Cn1c(O)c(C(=Nc2ccc(F)cc2)c2ccccc2)c(=O)n(C)c1=O		-2.33%
N=Cc1c(O)n(-c2ccccc2)c(=O)n(-c2ccccc2)c1=O		-3.79%
CCC(=NCc1ccco1)c1c(O)n(-c2ccccc2C)c(=O)[nH]c1=O		-0.548%
CC[N+](C)(CC)CCC[n+]1c(-c2ccccc2)c2cc(N)ccc2c2ccc(N)cc21	1.12 µM (active)	
COCc1cc(OC(=O)N(C)C)nc(-c2ccccc2)n1		0.677%
O=C(O)CCCCC1SCC2NC(=O)NC21 (stereo not drawn)	0.0562 µM (active)	
CNC(=O)O/N=C(\C)Cc1nnn(-c2cc(C)on2)n1		-1.93%
CC(C)C(N)C(=O)OCCOCn1cnc2c(=O)[nH]c(N)nc21 (stereo not drawn)	0.705 µM (active)	
CCOC(=O)[C@]1(C#N)[C@@H]2C=CC(C(N)=O)=CN2[C@@H](C(N)=O)[C@@H]1c1ccc(F)cc1		-22%
COc1cc(CN=Cc2c(O)n(C(C)(C)C)c(=O)[nH]c2=O)cc(OC)c1		1.63%
CC(=O)Nc1ccc([As](=O)(O)c2ccc([N+](=O)[O-])cc2)cc1		-7.13%
Cc1cccc(-n2c(O)c(/C=N/Nc3nc4c(c(=O)n(C)c(=O)n4C)n3C)c(=O)[nH]c2=S)c1	0.891 µM (active)	
CCn1c(O)c(C=NCCN2CCOCC2)c(=O)[nH]c1=S		6.3%
O=C1C=CC(=O)c2c(O)cccc21	4.47 µM (active)	
CCCC(=O)c1ccc(CP(=O)(OCC)OCC)o1		-2.26%
CC(C)[C@H]1C(=O)N2CCC[C@H]2[C@]2(O)O[C@](NC(=O)[C@@H]3C=C4c5cccc6[nH]cc(c56)C[C@H]4N(C)C3)(C(C)C)C(=O)N12	6.87 µM (active)	
Cc1cc(OC(=O)N(C)C)nc(-c2ccc(C)c(Cl)c2)n1		-1.54%
CCn1nc(-c2ccccc2)nc2c(=O)n(C)c(=O)nc1-2	1.12 µM (active)	

From PubChem BioAssay AID504374 (National Center for Advancing Translational Sciences (NCATS), 2011)
